The list is not random: actives were taken first. Their share in the collection is about 2.6%.
TLR4 MyD88 comp = inhibitors of human TLR4-MyD88 binding. O00206+Q99836. HeLa CL3-4 TLR4/MyD88 BLA complementation, FRET ratio. inhibition, % at 8.4 µM. 0.18% of 200,000 active; in the data active means inhibition above about 25%;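 further: 0% = vehicle and 100% = reference inhibitor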
Target sequence (O00206 whole entry, looked up): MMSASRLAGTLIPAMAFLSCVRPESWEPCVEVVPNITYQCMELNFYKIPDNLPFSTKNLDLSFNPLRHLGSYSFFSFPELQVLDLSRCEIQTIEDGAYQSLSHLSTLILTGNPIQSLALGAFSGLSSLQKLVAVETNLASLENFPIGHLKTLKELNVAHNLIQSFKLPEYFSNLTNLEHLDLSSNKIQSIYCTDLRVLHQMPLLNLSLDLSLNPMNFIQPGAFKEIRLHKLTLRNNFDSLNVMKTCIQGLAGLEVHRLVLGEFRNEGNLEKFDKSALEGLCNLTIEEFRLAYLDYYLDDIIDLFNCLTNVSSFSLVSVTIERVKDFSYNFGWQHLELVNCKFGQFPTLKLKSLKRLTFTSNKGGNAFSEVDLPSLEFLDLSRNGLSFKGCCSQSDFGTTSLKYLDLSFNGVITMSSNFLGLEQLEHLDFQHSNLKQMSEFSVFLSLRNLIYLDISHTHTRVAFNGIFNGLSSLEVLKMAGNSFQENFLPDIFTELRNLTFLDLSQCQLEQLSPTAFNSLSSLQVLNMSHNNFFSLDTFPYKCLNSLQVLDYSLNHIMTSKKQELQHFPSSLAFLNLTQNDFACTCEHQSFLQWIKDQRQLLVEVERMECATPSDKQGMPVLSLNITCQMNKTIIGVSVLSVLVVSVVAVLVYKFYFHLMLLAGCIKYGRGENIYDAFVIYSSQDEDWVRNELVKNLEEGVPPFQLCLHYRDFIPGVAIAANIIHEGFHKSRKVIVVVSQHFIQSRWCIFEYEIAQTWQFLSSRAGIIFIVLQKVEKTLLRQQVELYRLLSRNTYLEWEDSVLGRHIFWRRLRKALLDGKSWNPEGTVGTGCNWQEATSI
Target sequence (Q99836 whole entry, looked up): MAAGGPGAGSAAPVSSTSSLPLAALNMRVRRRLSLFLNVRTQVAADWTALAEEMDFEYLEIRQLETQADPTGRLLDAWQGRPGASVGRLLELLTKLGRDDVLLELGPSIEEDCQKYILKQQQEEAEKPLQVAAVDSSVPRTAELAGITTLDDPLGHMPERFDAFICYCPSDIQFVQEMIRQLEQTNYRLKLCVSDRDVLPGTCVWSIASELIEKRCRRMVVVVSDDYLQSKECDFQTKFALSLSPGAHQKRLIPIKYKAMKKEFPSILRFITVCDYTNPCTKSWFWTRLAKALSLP
NOD2 RIPK2 PPI = blocks binding of human NOD2 to RIPK2; O43353; CHO BLA complementation NOD2-RIPK2, CCF4 ratio; inhibition, % at 4.98 µM; 0.38% of 360,000 active; in the data active means inhibition above about 21%;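 further: 0% = vehicle only and 100% = reference blocker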
ABHD5-PLIN5 inh = ABHD5-PLIN5 protein interaction inhibition. Q00G26+Q8WTS1. Split G. princeps luciferase complementation, luminescence, 4 h. inhibition, % at 4 µM. 0.78% of 360,000 active. AID 602281;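 active means inhibition above the mean inhibition across every tested compound plus 3 SD, cut at about 22% in these data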;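 further: 0% = DMSO only wells and the 100% control is not disclosed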
Granule exo inh = lytic granule exocytosis inhibition. TALL-104 LAMP-1 surface exposure, flow cytometry; cells stimulated with thapsigargin and PMA. inhibition, % at 10 µM. 0.66% of 360,000 active. AID 651702;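 active means inhibition above about 55%, limit read from the data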
TLR9-MyD88 block = inhibitors of human TLR9-MyD88 binding | CHO BLA complementation TLR9-MyD88, CCF4 FRET ratio | inhibition, % at 4.98 µM | 0.21% of 340,000 active | AID 504734 | Q9NR96+Q99836;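 active means inhibition above the mean over all tested compounds plus 3 SD, cut at about 21% in these data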;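 further: 0% = DMSO only wells and 100% = clavulanate BLA inhibitor control wells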
PRMT1 inh = blocks human protein arginine methyltransferase 1; 1.3% of 370,000 active; inhibition, % at 2.79 µM; recombinant PRMT1, activity-based probe fluorescence polarization; AID 652257;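 active means inhibition above about 21% made by adding two undisclosed values, limit read from the data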
* marks the source's active call; other numbers are inactive results; / = no result shown.

SMILES | TLR4 MyD88 comp | NOD2 RIPK2 PPI | ABHD5-PLIN5 inh | Granule exo inh | TLR9-MyD88 block | PRMT1 inh
COc1ccc(OC)c(CN(CC(C)C)S(=O)(=O)c2ccccc2Br)c1 | / | / | / | / | / | -1.9
N#C/C(=C\Nc1ccccc1O)c1nc2ccccc2o1 | 2.4 | 10.8 | -2.5 | 86.4* | 20.0 | -1.8
O=C(Nc1ccc([N+](=O)[O-])cc1)Nc1ccc(N2CCOCC2)c2nonc12 | -7.9 | -8.8 | -4.0 | 76.6* | 14.9 | -9.4
O=c1c(-c2ccc([N+](=O)[O-])cc2)coc2c(O)c(O)ccc12 | / | -0.2 | 4.7 | -1.4 | 1.3 | 38.4*
CCN1CCN(C(=S)Nc2ccc(Cl)c(Cl)c2)CC1 | 18.5 | -6.6 | -1.8 | 1.7 | -6.2 | -2.0
CCC(c1nnnn1Cc1ccco1)N(CCN1CCOCC1)Cc1cc2cc(C)ccc2[nH]c1=O (configuration not stated) | -7.1 | -0.9 | 12.5 | 0.6 | -2.7 | 21.4*
Cc1ccc2nc(-c3ccc(NC(=S)NCC(C)(C)CN(C)C)cc3)sc2c1 | / | 3.8 | 21.4 | 56.0* | 2.2 | -3.2
C[C@H]1CNCCN1c1ccc(N2CCS(=O)(=O)CC2)c(C#N)c1 | / | / | / | / | / | -1.6
COC(=O)[C@]12C[C@H](CC(=O)N3CCCC3)C(=O)N(Cc3cccc4ccccc34)C1=C[C@H](COCc1ccccc1)O[C@@H]2C | / | / | / | / | / | -5.5
CC1=CN2C(=N)/C(=C/c3ccc([N+](=O)[O-])o3)C(=O)N=C2S1 | 5.9 | 2.8 | 5.9 | 80.3* | -0.7 | 20.8
C#CCOCCOCCOCCNc1nc(N2CCN(C(=O)C([C@@H](C)CC)n3cc(C(N)CC(C)C)nn3)CC2)nc(N2CCN(C(=O)[C@H](CCC(=O)O)n3cc(C(N)CC(C)C)nn3)CC2)n1 (some centres not stated) | 0.1 | -3.2 | -9.1 | 76.4* | -4.9 | /
O=C(C1CCCN1S(=O)(=O)c1ccc(Br)s1)N1CCc2ccccc2C1 (configuration not stated) | / | / | / | / | / | -1.1
CCCC/C=C1/[C@@H](CC)N(Cc2ccc(OC)cc2OC)C2=N[C@H](c3ccccc3)CC(=O)N21 | / | / | / | / | / | 0.2
N#C/C(=C/c1cccc([N+](=O)[O-])c1)C(=O)Nc1ccccc1O | / | -3.8 | 1.8 | -3.9 | 5.2 | -1.8
Cc1sc(N)c(C(=O)c2ccccc2)c1C | 6.4 | -9.2 | -21.3 | 0.3 | / | 41.3*
O=S(=O)(c1ccccc1)c1nnn2c1nc(NC1CCN(Cc3ccccc3)CC1)c1ccccc12 | / | -4.7 | -0.7 | 26.6 | -2.3 | 1.1
Cc1ccc(Cc2nc3ccccc3n2C(CCc2ccccc2)c2nc3ccccc3[nH]2)cc1 (configuration not stated) | / | -5.0 | -12.3 | 7.2 | / | -1.7
CCOC(=O)CSc1[nH]c2cc(OC)ccc2c1[N+](=O)[O-] | 8.1 | 0.5 | 6.0 | -3.3 | 0.2 | 10.0
CC(C)CN1C(=O)NC(NS(=O)(=O)c2ccc(N)cc2)(C(F)(F)F)C1=O (configuration not stated) | 7.8 | 3.8 | -5.5 | 11.8 | -2.8 | 24.1*
O=C(/C=C/c1ccccc1)c1c[nH]c2ccccc12 | / | 2.8 | 1.3 | -2.1 | -2.5 | -5.5
O=C(CCc1c[nH]c2ccccc12)N1CCN(c2ccc(O)cc2)CC1 | -6.5 | 2.5 | -2.6 | -3.4 | 3.0 | 22.2*
CCOC(=O)[C@@]12CCC3=C1N(CCC3)C(=O)[C@H](CC(=O)NCC13CC4CC(CC(C4)C1)C3)C2 | / | / | / | / | / | -1.9
CN(Cc1ccc(F)cc1)C(=O)c1cccc2c1C(=O)N(Cc1cccnc1)C2 | / | / | / | / | / | 2.3
CN1CCN(NC(=O)CN2C(=O)/C(=C/c3c(Cl)cccc3Cl)SC2=S)CC1 | 16.2 | -8.5 | -9.2 | 10.1 | 2.8 | 22.1*
Nc1nc(-c2ccccc2)c(N=Nc2cccc3ccccc23)s1 | -2.0 | -14.5 | 22.8* | 5.0 | -5.0 | -4.1
SMILES | TLR4 MyD88 comp | NOD2 RIPK2 PPI | ABHD5-PLIN5 inh | Granule exo inh | TLR9-MyD88 block | PRMT1 inh
CCCCCCCCCCOC(=O)Cn1c(COc2ccccc2)[n+](C)c2ccccc21 | / | 0.1 | 11.8 | 65.9* | -2.5 | -0.8
C#CCOCCOCCOCCNc1nc(N2CCN(C(=O)[C@H]([C@@H](C)CC)n3cc(CCCN=C(N)N)nn3)CC2)nc(N2CCN(C(=O)[C@H]([C@@H](C)CC)n3cc(CCCN=C(N)N)nn3)CC2)n1 | -11.8 | / | / | / | / | /
COC(=O)Cc1nnn2c1[C@H](C)[C@@H](OC)c1ccccc1-2 | / | / | / | / | / | -3.3
O=C(Nc1ccc(Cc2ccncc2)cc1)c1cccc([N+](=O)[O-])c1 | -3.9 | -1.6 | 0.3 | 12.5 | -8.9 | -1.3
O=[N+]([O-])c1c(Nc2ccccn2)cc(Cl)c2nonc12 | / | 5.7 | -8.8 | 97.0* | -1.9 | 11.7
Cn1ccnc1SCC(=O)Nc1sccc1C#N | -10.3 | 3.4 | -3.6 | 0.2 | -1.1 | 22.3*
Cc1cc(SCC(=O)c2ccc3c(c2)OCO3)nc2ccccc12 | -8.2 | 4.8 | -14.5 | 1.9 | 4.6 | -0.1
Fc1ccc(-n2c(-c3ccc4ccccc4n3)n[nH]c2=S)cc1Cl | 21.6 | -5.3 | -2.6 | -0.7 | -1.4 | 5.0
CCCCCCCCN1C(=O)[C@@H](CC(=O)N2CCN(C(=O)OCC)CC2)C[C@@]2(C(=O)OC)C1=C[C@H](C(C)(C)C)O[C@@H]2C | / | / | / | / | / | -0.7
CCOC(=O)[C@@]12CCC3=C1N(CCC3)C(=O)[C@H](CC(=O)NCCC(C)C)C2 | / | / | / | / | / | 3.4
Cc1oc(-c2ccc(Cl)cc2)cc1C(=O)NC1CCN(Cc2ccccc2)CC1 | / | 2.6 | -1.5 | 80.1* | / | -9.0
O=c1c2c([N+](=O)[O-])cc([N+](=O)[O-])cc2sn1-c1ccc(Br)cc1 | -19.1 | -2.8 | -18.0 | 91.9* | 4.2 | /
COC(=O)c1c(Cl)c2n3ccccc3c(C)c(-c3ccccc3)c-2c1C(=O)OC | -15.3 | -6.5 | -4.8 | 2.9 | 4.7 | 33.6*
CN1C(=CC=C2C=C(I)C(=O)C(I)=C2)C(C)(C)c2ccccc21 | / | 0.2 | 0.7 | 89.0* | 7.4 | 16.6
CN1C(=O)NC(c2ccccc2[N+](=O)[O-])C2=C1CC(C)(C)CC2=O (configuration not stated) | / | -3.4 | -6.2 | 6.6 | -14.0 | 17.8
N#CCC(=O)N/N=C/c1c(-c2ccccc2)n(-c2ccccc2)c2ccccc12 | / | 4.8 | 6.0 | 93.7* | -3.9 | -1.6
O=C(Nc1ccccc1Sc1ccccc1)c1ccccc1 | -9.5 | -8.0 | -4.1 | -1.4 | 3.4 | -1.1
CNc1ccc(Br)cc(C(=O)/C=C/c2ccc3c(c2)OCO3)c1=O | -6.5 | 1.9 | 17.2 | 4.0 | 1.4 | 24.7*
Cc1ccc(S(=O)(=O)N2CCCc3nc(C)c(C)cc32)cc1 | / | / | / | / | / | -1.0
Cc1nc2c(=O)[nH]c(=S)[nH]c2[nH]c1=O | / | -13.6 | -6.1 | -5.8 | -3.3 | 24.2*
Cc1cc(=O)oc2c(N)nccc12 | / | -10.6 | 22.1* | 4.4 | / | /
COC(=O)c1sc2nc(-c3ccco3)ccc2c1N | 7.0 | -3.0 | 6.4 | -0.2 | -6.8 | 55.3*
Cc1ccc(-c2cc(NC(=O)Cc3c[nH]c4ccccc34)ccc2N(C)c2cccnc2)cc1 | / | / | / | / | / | 0.8
CC(C)(C)c1ccc(C#C[C@@H]2C=C[C@H](O)[C@@H](COC(=O)Nc3ccccc3)O2)cc1 | / | / | / | / | / | -1.8
O=C(NC1CCCCC1)c1nn2c(C(F)(F)F)cc(-c3ccco3)nc2c1Br | -17.3 | 0.4 | 9.9 | 1.0 | 15.8 | 0.1

Source: PubChem BioAssay
